Results with a measured potency or affinity are listed apart.

Here are results for 10 compounds from ChEMBL document CHEMBL4513143, “CO-ADD screening of University of Natural Resources and Life (Austria) compounds”.

One assay deals with Klebsiella pneumoniae. Particulars: Concentration 32 ug.mL-1; ASSAY_TEST Inhibition of Bacterial Growth; detection method Absorption (OD600); MEDIA CAMHB; plate type 384well; NBS; CORNING #3640; time 18 hr.
For the next assay, the system named is Candida albicans. Particulars: 32 ug/mL.
Another assay relates to Cryptococcus neoformans. The conditions noted are these: Concentration 32 ug.mL-1; ASSAY_TEST Inhibition of Fungal Growth; detection method Resazurin; Absorption (OD600-OD570); plate type 384well; NBS; CORNING #3640.

The term Inhibition denotes the relative decrease from the control value, in per cent. Take `CCN(CC)CC.C[C@H](CC1O[C@H]([C@@H](O)CO)[C@@H](O)[C@H](O)[C@@H]1O)OP(=O)(O)O` (stereo not given in full): the figures for the Inhibition with Klebsiella pneumoniae, in the assay on Candida albicans and in the assay on Cryptococcus neoformans were 38.35%, 1.33% and -5.02%, respectively.
The like results for `CC(=O)CC1O[C@H]([C@@H](O)CO)[C@@H](O)[C@H](O)[C@@H]1O` (stereo not given in full) were, in that order, 30.36%, -0.45% and -7.35%.
In the case of `CCN(CC)CC.C[C@H](CC1O[C@H]([C@H](O)CO)[C@@H](O)[C@H](O)[C@@H]1O)OP(=O)(O)OC[C@H]1O[C@@H](n2cnc3c(N)ncnc32)[C@H](O)[C@@H]1O` (stereo not given in full), the Inhibition in the assay with Klebsiella pneumoniae is 32.34%; with Candida albicans it was 2.8%; in the assay with Cryptococcus neoformans, -3.79%.
For `CCN(CC)CC.C[C@@H](CC1O[C@H]([C@H](O)CO)[C@@H](O)[C@H](O)[C@@H]1O)OP(=O)(O)OC[C@H]1O[C@@H](n2cnc3c(N)ncnc32)[C@H](O)[C@@H]1O` (stereo not given in full), the Inhibition with Klebsiella pneumoniae was 9.8%; with Candida albicans, -0.9%; in the assay on Cryptococcus neoformans it was -12.32%.
For `N.O=C(O)C1(O)C[C@@H](O)[C@H](O)[C@@H]([C@@H](O)CO)O1` (stereo not given in full), the Inhibition in the assay on Klebsiella pneumoniae was 28.17%; with Candida albicans, 3.34%; in the assay on Cryptococcus neoformans, -12.91%.
In the case of `CCN(CC)CC.C[C@H](CC1O[C@H]([C@@H](O)CO)[C@@H](O)[C@H](O)[C@@H]1O)OP(=O)(O)OC[C@H]1O[C@@H](n2cnc3c(N)ncnc32)[C@H](O)[C@@H]1O` (stereo not given in full), the Inhibition is 21.04% in the assay on Klebsiella pneumoniae, -0.71% in the assay with Candida albicans and -12.97% with Cryptococcus neoformans.
As for `CCN(CC)CC.C[C@@H](CC1O[C@H]([C@@H](O)CO)[C@@H](O)[C@H](O)[C@@H]1O)OP(=O)(O)O` (stereo not given in full), the results for the Inhibition with Klebsiella pneumoniae, with Candida albicans and in the assay with Cryptococcus neoformans were 41.76%, 0.34% and -7.83%, respectively.
As to `CCN(CC)CC.C[C@@H](CC1O[C@H]([C@@H](O)CO)[C@@H](O)[C@H](O)[C@@H]1O)OP(=O)(O)OC[C@H]1O[C@@H](n2cnc3c(N)ncnc32)[C@H](O)[C@@H]1O` (stereo not given in full), the Inhibition with Klebsiella pneumoniae was 27.9%; with Candida albicans it was 0.32%; in the assay on Cryptococcus neoformans it was -9%.
Turning to `OC[C@@H](O)[C@H]1OC(O)C[C@@H](O)[C@@H]1O` (stereo not given in full), the Inhibition with Klebsiella pneumoniae is 30.82%; in the assay with Candida albicans, 4.53%; with Cryptococcus neoformans, -12.95%.
`CCN(CC)CC.O=P(O)(O)OC1C[C@@H](O)[C@H](O)[C@@H]([C@H](O)CO)O1` (stereo not given in full): the Inhibition was 34.69% in the assay with Klebsiella pneumoniae, 2.93% in the assay with Candida albicans and -6.2% with Cryptococcus neoformans.
